Pf growth 96h = P. falciparum growth inhibition at 96 hour, primary screen for plastid delayed-death inhibitors; AID 504834; P. falciparum luciferase reporter growth, 96 h; Potency, µM (series often up to 28.7 µM), without a hit: at the top dose activity change, negative = inhibition, actives largely listed as inhibitors; hit rate 6.9% among 320,000; further: potency means the concentration at half of the fitted maximal effect; on the % scale 0 is the no-effect control and ±100 the full control effect
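Two parasite generations (96 h, 37 C, 5% CO2) of compound exposure in infected erythrocytes (0.05% parasitemia, 2% hematocrit). Luciferase-reporter P. falciparum; decreased luminescence indicates inhibited growth, aimed at apicoplast-acting delayed death.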
NS1 inh = blocks influenza NS1 protein function | Potency, µM (series often up to 46.1 µM), for the others: top-dose activity, positive = more growth | hit rate 0.4% among 270,000 | AID 2326; calls by dose curve; further: potency means the concentration at half of the fitted maximal effect; actives are rising curves; nearly all actives have a fitted effect of over 50% in size
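Growth recovery, yeast-based: influenza A NS1 expressed in S. cerevisiae causes slow growth, and suppressors are detected by OD600. The parent strain without NS1 is used as positive control.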
Shiga toxin inh = blocks Shiga toxin action in Vero cells; Vero cells, Shiga toxin protein synthesis inhibition reporter; inhibition, % at 38.7 µM; hit rate 9.2% among 290,000; in the data active means inhibition mostly above about 28%, no sharp cut-off; inactive means mostly below about 43%; further: 0% is about no effect
Cycloheximide cs = affects cycloheximide protein synthesis inhibition readout, counter-screen. hit rate 12% among 300,000. AID 2314. max response, %. cell reporter, cycloheximide protein synthesis inhibition counterscreen; in the data active means max response mostly above about 13%, no sharp cut-off; inactive means mostly below about 14%; further: read at 38.3 µM for the half of the compounds with a filed dose; 0% is about no effect
Sm TGR block = blocks Schistosoma mansoni thioredoxin glutathione reductase. Q962Y6. purified TGR, DTNB reduction, TNB absorbance 405 nm. Potency, µM (titrated, usually from 114 µM), inactives show at the top dose activity change, negative = inhibition, actives largely listed as inhibitors. hit rate 3% among 360,000. AID 485364; further: potency means the concentration at half of the fitted maximal effect; on the % scale 0 is the no-effect control and ±100 the full control effect; nearly all actives have a fitted effect of over 60% in size
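Kinetic colorimetric format: TGR-catalysed, NADPH-driven DTNB reduction monitored via TNB absorbance. Enzyme dispensed at 20 nM; compound exposure 15 min at room temperature before reaction start.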
Pf growth 48h = P. falciparum growth inhibition at 48 hours (one generation); AID 504832; P. falciparum luciferase growth in erythrocytes, 48 h; Potency, µM (series often up to 28.7 µM), without a hit: at the highest dose activity change, negative = inhibition, usual class: inhibitors; hit rate 5.9% among 310,000; further: potency means the concentration at half of the fitted maximal effect; on the % scale 0 is the no-effect control and ±100 the full control effect
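Erythrocytes infected with P. falciparum carrying an integrated firefly luciferase reporter (2% hematocrit, 0.1% parasitemia final) were exposed to compounds in RPMI 1640 with 0.5% Albumax at 37 C, 5% CO2. Growth inhibition was scored as reduced luminescence.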
Starred values were filed as active, the others as inactive; ? = inconclusive; nt = no result given; + = active, no number; ! = not active in a repeat; [ ] = another dose, or the depositor's remark. Sampled rows, rich in hits. Any-hit rate of the full collection: about 21%. Unless noted, the call rests on the fitted dose curve; in most records, active means well fitted curve in the direction sought with a large enough effect; inconclusive means small, poorly fitted or top-dose-only effect, or another doubt; inactive means no such curve, though single readings can be large; an effect the other way counts as inactive or inconclusive.

SMILES	Pf growth 96h	NS1 inh	Shiga toxin inh	Cycloheximide cs	Sm TGR block	Pf growth 48h
COc1cc2c(cc1OC)CN(CC(=O)NC(=O)NC1CCCCC1)CC2	-4%	nt	-12	5	-3%	-22%
Cc1ccc(O)c(-c2cc(C(=O)NCc3ccncc3)[nH]n2)c1	4.1µM*	-10%	13	0	-2%	2.9µM*
Cc1ccc(N2C(=O)CC(c3c[nH]c4ccccc34)C2=O)cc1 (centres undefined)	?	nt	20	15	-11%	3%
Cc1cc(O)c(CN2CC=C(c3ccccc3)CC2)cc1C(C)C	0.26µM*	-1%	-5	-2	-8%	0.29µM*
N#Cc1ccccc1CN1C(=O)NC2(CCCCCC2)C1=O	19%	4%	-11	8	6%	-13%[0.00184 µM]
CCc1cccc(CC)c1NC(=O)/C(C#N)=C/c1ccccc1C(F)(F)F	?	0%	-6	-9	-14%	-25%
CCCc1cc2c(=O)c(-c3ccc4c(c3)OCCO4)coc2cc1OC(=O)c1ccco1	74%	-5%	98*	30*	2%	73%
CCN(CC)S(=O)(=O)c1ccc2oc(Nc3ccccc3)nc2c1	?	11%	79*	30*	2%	12%
O=C(N/N=C\c1ccncc1)c1ccc(Cl)s1	13µM*	-37%	25	15	4%	10%
O=C(CN1C2CCCC1CC(NC(=O)c1ccccc1)C2)Nc1nccs1 (centres undefined)	9.3µM*	-2%	-8	-2	0%	?
COc1cc(S(C)=O)ccc1-c1nc2ncccc2[nH]1 (centres undefined)	4%	nt	nt	nt	-8%	19%
Cn1c(-c2ccc(-c3ccccc3)cc2)c[nH]c1=S	?	-47%	69*	31*	0%	5.2µM*
COC(=O)c1ccc(NC(=O)c2ccc3nccnc3c2)cc1	12%	-17%	43	11	1%	9%
Nc1ncn(C2C[C@H](O)[C@@H](CO)O2)c(=O)n1 (some centres undefined)	-11%	nt	nt	nt	nt	-3%
COc1ccc(NC(=S)NC(NC(=O)c2cccc(Cl)c2)C(Cl)(Cl)Cl)c([N+](=O)[O-])c1 (centres undefined)	?	7%	16	-2	-1%	3.3µM*
CCOc1cc(N(CC)CC)ccc1/C=C(/C#N)c1nc2ccccc2[nH]1	8.3µM*	3%	82*	27*	12%	-19%
COC(=O)C1=C(c2ccccc2OCc2ccccc2)C[C@@H]2CC[C@H]1N2C(=O)NCc1cccc(F)c1	?	nt	nt	nt	3%	9.3µM*
Cc1cccn2c(=O)c3cc(C#N)c(=NC(=O)c4cccs4)n(CCCOC(C)C)c3nc12	1.9µM*	6%	-7	2	-24%	1.7µM*
O=C(Nc1cccc([N+](=O)[O-])c1)N1CCCc2ccccc21	-13%	-10%	74*	48*	2%	-22%
Cc1cc(Nc2sc(C(=O)c3ccc(F)cc3)c(N)c2C(=O)Nc2ccc(F)cc2)ccc1Cl	nt	nt	nt	nt	-2%	nt
Cc1ncc(CN2CCC(CO)(Cc3ccccc3)CC2)s1	?	1%	7	-2	10%	0%
Cc1cccc(-c2nc3cc(NC(=O)C4CCCO4)ccc3o2)c1 (centres undefined)	-1%	-13%	+	67*	-4%	123%
O=C(Nc1c2c(nn1-c1cccc(Cl)c1)CS(=O)(=O)C2)c1ccc2c(c1)OCO2	-5%	3%	7	-1	?	?
O=C(NCc1cccnc1)c1ccc(COc2ccc(Cl)cc2)cc1	313%	nt	77	8	11%	35%
COc1cccc(C(=O)O/N=C(\N)c2ccncc2)c1	?	-19%	71*	47*	-19%	-4%
SMILES	Pf growth 96h	NS1 inh	Shiga toxin inh	Cycloheximide cs	Sm TGR block	Pf growth 48h
COc1ccccc1N(C)S(=O)(=O)c1ccc(C(=O)OCC(=O)NCc2cccs2)cc1	-22%	-5%	-3	1	1%	-14%
CCN(CC)CCCN1C(=O)C(O)=C(C(=O)c2ccc(C)o2)C1c1ccc(C)o1 (centres undefined)	-16%	1%	-12	-8	50µM*	12%
O=C(O)Cn1nc(-c2ccccc2)oc1=O	nt	1%	-16	-1	4%	28%
O=C(C1CCCN(Cc2ccc(Br)cc2)C1)N1CCCCC1 (centres undefined)	29%	-1%	-1	-4	6%	-9%[0.00184 µM]
CCCn1nnc2ccccc2c1=O	27%	1%	-7	7	-2%	37%
CC(C)c1ccc(S(=O)(=O)c2nnn3c2nc(NC2CCCC2)c2sccc23)cc1	nt	nt	nt	nt	4%	nt
Cc1ccc2c(CC(=O)N(C)c3c(N)n(Cc4ccccc4)c(=O)[nH]c3=O)coc2c1	10%	nt	nt	nt	0%	6%
COc1cccc(NC(=O)c2oc3ccccc3c2NC(C)=O)c1	83%	-5%	47*	37*	-5%	332%
CCOC(=O)CCc1c(C)nc(SCCN2CCCC2)c(C#N)c1C	5.2µM*	-3%	12	-4	-3%	?
O=C(NNC(=O)C1CC=CCC1C(=O)O)c1cccs1 (centres undefined)	66%	1%	34	15	1%	58%
NC(=O)c1cc[n+](Cc2ccccc2Cl)cc1	-8%	-7%	nt	-4	-2%	28%
COc1cccc(CNC(=O)c2ccc3nc(CCc4ccccc4)oc3c2)c1OC	nt	nt	nt	nt	0%	nt
Cc1ccc(-c2nnc(SCCC(=O)N3CCOCC3)o2)cc1	?	nt	52	32*	-11%	81%
Fc1ccc(Cn2nnnc2C(c2ccc(Cl)cc2)N2CC=C(c3ccc(F)cc3)CC2)cc1 (centres undefined)	46%	-1%	14	3	1%	12µM*
CC(C)(O)[C@@H]1CC(=O)[C@]2(C)[C@H](CC[C@@]3(C)[C@H](c4ccoc4)OC(=O)[C@H]4O[C@]432)[C@@]1(C)/C=C\C(=O)O	40%	nt	nt	nt	-15%	46%
CCOC(=O)c1csc(-n2nc(C)cc2C(F)(F)F)n1	11%	1%	38	33*	5%	?
CCOC(=O)C1CCCN(S(=O)(=O)c2cc(Br)cc3c2N(C(=O)CC)CC3)C1 (centres undefined)	-18%	-12%	2	-3	-14%	?
O=C(Nc1ccccc1C(=O)Nc1ccncc1)c1cccc([N+](=O)[O-])c1	-10%	-12%	-9	11	-31%	6%
COCCn1c(=NC(=O)c2ccc(S(=O)(=O)N3CCOCC3)cc2)sc2cc(S(N)(=O)=O)ccc21	8.3µM*	5%	-15	-4	4%	?
COc1ccc(CNc2oc(-c3ccc(COc4ccccc4C)o3)nc2C#N)cc1	nt	nt	nt	nt	-2%	nt
O=c1c2cc(NC(=S)N3CCCC3)ccc2nc2n1CCCCC2	?	5%	-10	-2	9%	3%
Nc1ncnc2c1cnn2-c1ccccc1	8%	-12%	91*!	29*	2%	66%
COc1ccc(CNCCC(c2ccc(F)cc2)c2ccc(OC)cc2)cc1 (centres undefined)	?	-17%	-17	-8	-8%	?
COc1cccc2cc(/C(=N/O)c3ccc(Br)cc3)oc12	-10%	0%	-10	5	-2%	-9%

Screening data: PubChem BioAssay, National Center for Advancing Translational Sciences (NCATS)
